# NOD2-RIPK2 inh – inhibitors of human NOD2-RIPK2 interaction; O43353; CHO BLA complementation NOD2-RIPK2, CCF4 ratio; inhibition, % at 4.98 µM; hit rate 0.38% among 360,000; in the data active = inhibition above about 21%;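 note: 0% = vehicle only and 100% = reference blocker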
# TLR9-MyD88 block – blocks human TLR9 binding to MyD88. AID 504734. hit rate 0.21% among 340,000. inhibition, % at 4.98 µM. Q9NR96+Q99836. CHO BLA complementation TLR9-MyD88, CCF4 FRET ratio;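 active = inhibition above the mean over all tested compounds plus 3 SD, cut at about 21% in these data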;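 note: 0% = DMSO only wells and 100% = clavulanate BLA inhibitor control wells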
# ABHD5-PLIN5 inh – ABHD5-PLIN5 protein interaction inhibition; inhibition, % at 4 µM; Split G. princeps luciferase complementation, luminescence, 4 h; Q00G26+Q8WTS1; hit rate 0.78% among 360,000; AID 602281;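 active = inhibition above the mean inhibition across every tested compound plus 3 SD, cut at about 22% in these data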;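 note: 0% = DMSO only wells and the 100% control is not disclosed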
# HTR2A ag – agonists of mouse serotonin 5-HT2A receptor (HTR2A); P35363; CHO-K1 mHTR2A beta-arrestin complementation, luminescence; percent of 30 µM serotonin response; activation, % at 7.6 µM; hit rate 0.66% among 360,000; AID 624169;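 active = activation above a run cutoff, the mean activation of all tested compounds plus 3 SD, cut at about 14% in these data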;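 note: 0% = plate median of compound wells and 100% = 30 µM serotonin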
# CRFBP-R2 block – antagonists of CRF-binding protein/CRF-R2 receptor complex | HEK293 CRF-R2/CRF-BP, CRF-induced calcium fluorescence | inhibition, % at 11.8 µM | hit rate 0.59% among 350,000 | AID 588475;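 active = inhibition of the ligand-induced calcium signal above about 50% at the single tested concentration, limit read from the data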
# TLR4-MyD88 BLA – TLR4-MyD88 interaction inhibition in cells | inhibition, % at 8.4 µM | hit rate 0.18% among 200,000 | HeLa CL3-4 TLR4/MyD88 BLA complementation, FRET ratio | AID 861; in the data active = inhibition above about 25%;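 note: 0% = vehicle and 100% = reference inhibitor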
# TLR4-MyD88 conf – TLR4-MyD88 interaction inhibition confirmed; shares compounds with TLR4-MyD88 BLA; hit rate 50% among 350; HeLa CL3-4 BLA complementation, CCF4 FRET ratio; inhibition, % at 8.4 µM;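 active = mean inhibition across three repeat runs above about 25% carried over from the earlier screen, limit read from the data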;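 note: plate controls were DMSO only for no effect and clavulanic acid blocking BLA at full dose for full effect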
# BLA inh HeLa – inhibits beta-lactamase activity, counter-screen to TLR4-MyD88 binding inhibitors; shares compounds with TLR4-MyD88 BLA; HeLa BLA reporter, CCF4 FRET ratio; inhibition, % at 8.4 µM; hit rate 63% among 350; AID 1237;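 active = mean inhibition over three repeats above about 26% taken from the earlier screen, limit read from the data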;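 note: HeLa cells stably expressing beta-lactamase reporter as counterscreen for TLR4-MyD88 inhibitors; 0% = DMSO and 100% = clavulanic acid full inhibition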
# TLR9-MyD88 cf – confirmation of human TLR9-MyD88 binding inhibitors; shares compounds with TLR9-MyD88 block; hit rate 51% among 680; inhibition, % at 4.98 µM; AID 540250; CHO TLR9/MyD88 BLA complementation, CCF4 FRET ratio;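 active = mean inhibition across three repeats above about 21% taken from the earlier screen, limit read from the data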;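 note: blue over green emission ratio reports constitutive TLR9 MyD88 association via BLA complementation; 0% = DMSO vehicle wells and 100% = clavulanate BLA inhibitor wells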
# Target sequence (Q9NR96 whole entry, looked up): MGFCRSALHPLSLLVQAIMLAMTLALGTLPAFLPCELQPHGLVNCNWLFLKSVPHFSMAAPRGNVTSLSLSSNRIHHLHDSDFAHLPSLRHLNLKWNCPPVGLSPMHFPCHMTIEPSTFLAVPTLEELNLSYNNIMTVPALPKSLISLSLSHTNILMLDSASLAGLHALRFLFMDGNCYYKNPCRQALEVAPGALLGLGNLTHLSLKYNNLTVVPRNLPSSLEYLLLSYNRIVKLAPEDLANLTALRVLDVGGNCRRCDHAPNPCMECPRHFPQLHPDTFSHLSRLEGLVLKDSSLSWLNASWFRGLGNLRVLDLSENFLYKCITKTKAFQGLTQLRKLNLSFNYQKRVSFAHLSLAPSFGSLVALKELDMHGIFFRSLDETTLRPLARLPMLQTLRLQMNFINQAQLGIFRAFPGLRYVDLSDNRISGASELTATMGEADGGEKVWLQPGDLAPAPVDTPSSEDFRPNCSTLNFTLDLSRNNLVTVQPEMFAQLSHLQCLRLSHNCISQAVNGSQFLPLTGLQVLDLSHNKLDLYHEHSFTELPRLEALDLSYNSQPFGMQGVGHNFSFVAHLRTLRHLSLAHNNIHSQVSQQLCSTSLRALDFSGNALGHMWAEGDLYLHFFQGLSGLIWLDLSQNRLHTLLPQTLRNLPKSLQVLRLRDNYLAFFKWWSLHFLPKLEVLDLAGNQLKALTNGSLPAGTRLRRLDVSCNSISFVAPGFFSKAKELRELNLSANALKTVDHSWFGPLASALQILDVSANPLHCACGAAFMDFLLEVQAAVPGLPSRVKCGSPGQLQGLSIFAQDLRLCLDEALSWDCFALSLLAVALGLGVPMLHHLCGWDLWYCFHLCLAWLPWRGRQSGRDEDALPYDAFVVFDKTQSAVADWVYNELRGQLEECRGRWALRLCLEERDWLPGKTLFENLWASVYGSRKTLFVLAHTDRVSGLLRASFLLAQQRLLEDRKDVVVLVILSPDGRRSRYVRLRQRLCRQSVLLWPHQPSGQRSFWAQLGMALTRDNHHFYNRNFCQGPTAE
# BLA counter-1 – counter-screen for TLR9-MyD88 inhibitors: non-selective beta-lactamase inhibitors | shares compounds with TLR9-MyD88 block | CHO-BLA cells, CCF4 FRET ratio, BLA reporter | inhibition, % at 4.98 µM | hit rate 7% among 680 | AID 540251;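 active = mean inhibition above a 50% cutoff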;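 note: counterscreen of TLR9-MyD88 hits on CMV-driven BLA in CHO-K1 cells; 0% = DMSO alone and 100% = clavulanate blocking BLA; higher means less blue over green ratio so more BLA blockade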
# TLR9 CHO tox – counter-screen for TLR9-MyD88 inhibitors: cytotoxicity in CHO cells | AID 588336 | shares compounds with TLR9-MyD88 block | luminescence | hit rate 39% among 680 | inhibition, % at 4.98 µM; in the data active = inhibition above about 11%
# NOD2-RIPK2 conf – NOD2-RIPK2 interaction inhibition confirmed; shares compounds with NOD2-RIPK2 inh; hit rate 70% among 1,200; AID 624370; CHO cells, NOD2-RIPK2 BLA complementation, CCF4 FRET; inhibition, % at 4.98 µM;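 active = mean inhibition across replicates above a set limit taken from the earlier primary screen, cut at about 21% in these data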;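 note: 0% = DMSO-only wells and the high end = clavulanate BLA-blocked wells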
# BLA counter-2 – hits BLA reporter in NOD2-RIPK2 inhibitor counterscreen; shares compounds with NOD2-RIPK2 inh; CHO BLA reporter, CCF4 FRET ratio; inhibition, % at 4.98 µM; hit rate 57% among 1,200;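 active = mean inhibition above the low-control mean inhibition plus three low-control SD, cut at about 11% in these data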;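 note: 0% = DMSO only wells and 100% = clavulanate high control wells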
# * marks the source's active call; other numbers are inactive results; · = no result given. A selection: hits, their analogues and other compounds. The true share with any hit is near 2.4%.
SMILES,NOD2-RIPK2 inh,TLR9-MyD88 block,ABHD5-PLIN5 inh,HTR2A ag,CRFBP-R2 block,TLR4-MyD88 BLA,TLR9-MyD88 cf,BLA counter-1,TLR9 CHO tox,others
CCOC(=O)N1CCN(C(=O)c2ccc3c(c2)sc2nc(-c4ccc(OC)cc4)cn23)CC1,2,-6,7,-1,2,6,·,·,·,
CCOc1ccc(S(=O)(=O)N(CC(=O)N/N=C/c2ccc(-c3ccc([N+](=O)[O-])cc3)o2)c2ccccc2)cc1,35*,55*,1,5,-15,65*,57*,59*,22*,TLR4-MyD88 conf=50*;BLA inh HeLa=87*;NOD2-RIPK2 conf=68*;BLA counter-2=76*
Cn1c(-c2c(N)n(-c3ccccc3)c3nc4ccccc4nc23)nc2ccccc21,55*,47*,9,3,-200,54*,42*,46,12*,TLR4-MyD88 conf=49*;BLA inh HeLa=76*;NOD2-RIPK2 conf=71*;BLA counter-2=73*
CN1OC[C@@H]2CN(C(=O)Nc3ccccc3)[C@H](c3ccc(N4CCCCC4)cc3)C[C@@H]21,-9,·,-6,-5,·,·,·,·,·,
COc1ccc(C(=O)c2sc3nc(-c4ccccc4)ccc3c2N)cc1OC,15,33*,-4,-6,-29,36*,43*,38,9,TLR4-MyD88 conf=38*;BLA inh HeLa=57*
COc1ccc(CCCNC(=O)C2Cc3c(-c4cccc(NC(C)=O)c4)ccnc3O2)cc1 (stereo not drawn),-12,·,4,8,·,·,·,·,·,
Cc1cccc(NC(=O)Cn2c(=O)oc3cc(S(=O)(=O)N4CCCC4)ccc32)n1,9,-3,-4,2,-8,·,·,·,·,
COc1cccc(CNc2nc3cc(-c4ccccc4C)sc3c(=O)n2C)c1OC,3,·,-1,1,·,·,·,·,·,
COc1ccc(OC)c(C=Cc2ccc([N+](=O)[O-])cc2)c1,43*,34*,3,-1,-11,·,26*,27,7,NOD2-RIPK2 conf=46*;BLA counter-2=53*
Cc1ccc(CNC(=O)c2cccc3c2C(=O)c2ccc(N4CCCCC4)cc2S3(=O)=O)cc1,27*,25*,11,9,-19,·,12,13,0,NOD2-RIPK2 conf=31*;BLA counter-2=33*
Cc1ccc(-c2[nH]n3c(=O)c4c(nc3c2C)CCCC4)cc1,6,-5,2,10,-20,14,·,·,·,
Cc1ccnc(N2C(=O)c3cccc4c([N+](=O)[O-])ccc(c34)C2=O)c1,88*,79*,0,6,15,92*,58*,82*,93*,TLR4-MyD88 conf=90*;BLA inh HeLa=113*;NOD2-RIPK2 conf=92*;BLA counter-2=83*
COCCn1c(=O)[nH]c2cc(C(=O)Nc3cc(OC)c(OC)c(OC)c3)ccc2c1=O,-5,0,7,-2,6,·,·,·,·,
COC(=O)C1=C(C)N(Cc2ccccc2)C(=NCc2ccccc2)N[C@H]1c1cccc(F)c1,15,-8,20,7,-5,·,·,·,·,
CCOc1cc(/C=N/Nc2nc3ccccc3[nH]2)cc(Br)c1OCC(=O)N(C)C,-12,-2,2,-3,-4,2,·,·,·,
COc1cc2oc3cc(C#Cc4ccc(N)cc4)ccc3c(=O)c2cc1OC,26*,38*,4,0,0,·,40*,44,8,NOD2-RIPK2 conf=54*;BLA counter-2=58*
COc1ccccc1Cc1c(-c2ccc(F)cc2)nc2ccc(Cl)cn12,0,·,1,-1,·,·,·,·,·,
O=C(Cn1ncc(Cl)c(Cl)c1=O)c1ccc(Cl)cc1,34*,32*,3,-3,22,29*,18,13,72*,TLR4-MyD88 conf=22;BLA inh HeLa=8;NOD2-RIPK2 conf=39*;BLA counter-2=6
COc1ccc(/C=N/Nc2ccc([N+](=O)[O-])cc2)cc1O,28*,37*,7,-7,-20,·,28*,24,10,NOD2-RIPK2 conf=43*;BLA counter-2=47*
O=C1c2cccc3c(N4CCCCC4)ccc(c23)C(=O)N1c1ccccc1O,52*,49*,0,3,-241,28*,32*,31,7,TLR4-MyD88 conf=26*;BLA inh HeLa=39*;NOD2-RIPK2 conf=60*;BLA counter-2=66*
CCCCNC(=O)c1ccc2nc(CC)c(N(C)Cc3cccs3)n2c1,0,·,-8,0,·,·,·,·,·,
N#Cc1sc2nc(-c3cccs3)cc(-c3ccc(Cl)cc3)c2c1N,24*,30*,5,2,-90,44*,46*,45,3,TLR4-MyD88 conf=47*;BLA inh HeLa=75*;NOD2-RIPK2 conf=64*;BLA counter-2=66*
Nc1ccc2c3c(cccc13)C(=O)N(c1ccccc1)C2=O,31*,28*,-5,3,-227,25*,13,16,4,TLR4-MyD88 conf=18;BLA inh HeLa=39*;NOD2-RIPK2 conf=36*;BLA counter-2=42*
O=C1c2cccc3c([N+](=O)[O-])ccc(c23)C(=O)N1Cc1cccnc1,78*,66*,6,-3,42,77*,49*,66*,72*,TLR4-MyD88 conf=79*;BLA inh HeLa=104*;NOD2-RIPK2 conf=84*;BLA counter-2=71*
CCN1CCc2c(sc(NC(=O)Nc3ccc(Cl)c(Cl)c3)c2C(N)=O)C1,41*,48*,18,-2,-276,35*,15,10,20*,TLR4-MyD88 conf=38*;BLA inh HeLa=60*;NOD2-RIPK2 conf=24*;BLA counter-2=30*
SMILES,NOD2-RIPK2 inh,TLR9-MyD88 block,ABHD5-PLIN5 inh,HTR2A ag,CRFBP-R2 block,TLR4-MyD88 BLA,TLR9-MyD88 cf,BLA counter-1,TLR9 CHO tox,others
CCc1nc2ccc(C(=O)N3CCN(c4ccccc4)CC3)cn2c1N(C)CCCc1ccccc1,8,·,9,-8,·,·,·,·,·,
O=C(NCc1ccccc1Cl)c1csc([C@@H]2O[C@H](CO)[C@H](O)[C@H](O)[C@H]2O)n1,-6,·,-1,6,·,·,·,·,·,
CCc1nc2ccc(C(=O)Nc3ccc(OC)c(OC)c3)cn2c1N(C)CCC(C)C,2,·,6,-3,·,·,·,·,·,
C[C@H]1CN([C@@H](C)CO)S(=O)(=O)c2ccc(-c3ccccc3)cc2O[C@H]1CN(C)C(=O)C1CCC1,10,-14,-1,3,-17,·,·,·,·,
Nc1ccc2c(c1)C/C(=C/c1ccco1)C2=O,13,24*,9,-1,-1,32*,23*,30,7,TLR4-MyD88 conf=26*;BLA inh HeLa=55*
Cc1ccc(NC(=O)/C(C#N)=C/c2cn(CC(=O)NCc3ccco3)c3ccccc23)cc1C,-18,36*,0,3,0,60*,7,14,28*,TLR4-MyD88 conf=54*;BLA inh HeLa=80*
C[C@H](CO)N1C[C@H](C)[C@@H](CN(C)CC2CCOCC2)Oc2cc(C#Cc3ccccc3F)ccc2S1(=O)=O,6,11,-5,-4,1,·,·,·,·,
O=[N+]([O-])c1ccc(Sc2cccc[n+]2[O-])c2nonc12,89*,55*,86*,-13,-35,·,59*,9,101*,

# Assay outcomes as filed in PubChem BioAssay.
